Data reported in the OligoGym collection.

Each sequence was assayed against SLC7A13 (assay: pooled miR-30 sensor sort-seq; sequence = guide strand). Conditions: shRNA.
Also: reference of the scale not given here.

Sequence | sensor-assay potency score (higher = more potent)
TTAATAAGCAAAAAACTTGTGC | -0.255
ATCATTAATAATATAGACCATA | -1.16
TAAATAAACTACAGTCACCAGA | -0.342
TTCAGCATCAAAAGCATTCTGA | -0.117
TAATCCGCTGAGAACTAACAGA | -0.752
TATGCCAACACACCTTTGGGGG | -0.996
AAATCGTTCTACATTCTCCTTT | 0.252
ATATAGACCATAATGAACCCGT | -0.357
TTAACCTTGATTTGGAATCTGA | 0.0155
TTATCAGGAACACTACTCCAGT | -0.614
TAGTATTGAGCTCCACTGCATG | -1
TAATTGTAAATAGCAAGTCATC | -1.71

These sequences were tested against SLC8A1 in the same assay as above. Conditions: shRNA.

Sequence | sensor-assay potency score (higher = more potent)
TCTTACAGTAATATGATCCAGT | 0.348
TATCACAACAACATTTCCGAAC | -0.676
TTAATCTTCCTTGTCTCTCCGT | 0.395
TTGAACATGATGATGCCCCTGG | 0.652
TTGTCTTGGTGGTCTCTCCATT | -0.926
TTCTCTAGCATGAACCTTCCTG | -0.164
ATGTTCTCTAGCATGAACCTTC | -0.822
TTGTAAAACAGAAGTCTCCTAT | 0.149
TAAAACTGACAGACAATCCCAA | 0.165
TAATCTTCCTTGTCTCTCCGTC | 0.74
TTTATCTGGATGCTTCTGCTTA | -0.388

These sequences were tested against SLC8A3 in the same assay as above. Conditions: shRNA.

Sequence | sensor-assay potency score (higher = more potent)
TTTGTATCTGACTTGATTCAAC | -0.929
TGATCTTGCGAGTCTCTCCGTC | -0.247
TTGATCTTGCGAGTCTCTCCGT | -0.572
TTTGTAGTCCACATACATGGTC | -0.363
TTCTGCTGCATGTTTCTTCAGG | -0.419
TTGATCAGTTTGTCCACCGTAG | 0.465
TTGTAGTCCACATACATGGTCT | -0.435
TATTTGTAGAAGAGCAGTCGTT | -0.77
TACAAGAGCACGCTGATGCAGA | -0.14
TTTCTTAATTGTCACCTCCCTC | -0.959
TTAAATACTGTGTAAAGTCGGT | -0.0881

The sequences below were run against SLC9A10 in the same assay as above. Conditions: shRNA.

Sequence | sensor-assay potency score (higher = more potent)
TAGTCTGTGTCAATTATCGGAA | -0.585
TTAAGCAGTTTATCTCTCCTAT | -0.373
TTTTTCGTAACAGACAATCTTC | -0.245
TTGAAATGTGCAACAAACCGAT | 0.415
